Assay results: the OligoGym collection

biological target: ANAPC5; experiment: pooled miR-30 sensor sort-seq; sequence = guide strand; conditions: shRNA
Also: reference of the scale not given here.

Sequence | sensor-assay potency score (higher = more potent)
TACAGTTTAAACACTTGGCTGA | 0.833
TTGTTTTGTGAACCTCTGGTTC | -0.673
TTTTGATCACATAACATCCATA | -1.19
TTGAACTGAAAACATCTTGGAC | -0.413

biological target: ANGPTL1; experiment: as above; conditions: shRNA

Sequence | sensor-assay potency score (higher = more potent)
TCCATCTACATCCACCACCAGT | -1.83
TTTTGCTTGCTGACAGTCTTTG | -0.992
TAATTTTGAATTGTCCACCTCT | 0.889
TATAGAGTTGAGTAACACGAGA | -1.16
TTGATTGCTAAGCATATAGATA | -1.25
TTTAATGGTACTTGCATCTTGC | 0.613
ATAACTTGTAATTATCTTGATT | -0.722
TAAATTGTTAAGTATCTTGAAC | -0.687
TTAAATCTCTGGGATAACCTGG | -0.522
TTGCAGAACATCTATCTCCCGC | 0.289
TAGACTTTTTTATCACTCCAGT | -0.73

biological target: ANGPTL3; experiment: as above; conditions: shRNA

Sequence | sensor-assay potency score (higher = more potent)
TCGTCTAACATAGCAAATCTTG | -1.34
TAGAATTTTTTCTTCTAGGAGG | -0.766
TTACATCGTCTAACATAGCAAA | -1.16
TTTATATGTAGTTCTTCTCAGT | -0.38
TTAATGTCCATGGACTACCTGA | -0.665
TTGAATACTAGTCCTTCTGAGC | -0.706
TTATAGAGTATAACCTTCCATT | -0.924
TTTGTGATCCATCTATTCGATG | -1.29
TATAACATCACAGTAGACATGA | 0.929
TAATGTTTGTTGTCTTTCCAGT | -0.418
TTGACTTGTAGTTTATATGTAG | 0.386
TTCTTTTATTTGACTATGCTGT | -0.537

biological target: ANG; experiment: as above; conditions: shRNA

Sequence | sensor-assay potency score (higher = more potent)
TTCTTAGGTTTTCTCTGTGAGG | -0.88
AATGTGTTGATGTCTTTGCAGG | -1.22
TCTGTGAGGGTTTCCATTCTTG | -0.487
TTGATGTCTTTGCAGGGTGAGG | -1.52
TTTGGCATCATAGTGCTGGGTC | 0.651
TTGCCATGAATAAATGTGTTGA | -0.499
TTCACAGTATCTGTCATCCCGG | -0.736
TGGTTTGGCATCATAGTGCTGG | -0.375
TGCTTTCACAGTATCTGTCATC | -1.22
TAGCTTGCAAGTGGTGACCTGG | -0.539
TTTCTCTGTGAGGGTTTCCATT | -0.964
TTCACAAGCAACAACAACGTTT | -0.418
TTGTTTTCACAGATGGCCTTGA | 0.228
